PubChem BioAssay AID1159580 (chemical genetic matrix, 2015)
“And” between values parts separate entries of the source, which are not always exact repeats. Equal values may be shown once. Screen size: about 5,500 compounds; about 2,000 (36%) were called active. Not shown: some 18% with an inconclusive outcome. Rule as the data show it: active = normalized growth mostly below about 0.91 (no sharp cut-off); inconclusive = no clear call, values can overlap the other calls; inactive = mostly above about 0.92. The list shows a part of the results.

Experiment: chemical genetic growth profiling, strain panel (AID 1159580);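 also: tested at 20 µM; growth read once vehicle control cultures reached saturation at 30 °C; 1 = growth at the plate median or of vehicle wells; lower values mean less growth of the strain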
Conditions: S. cerevisiae deletion strains, growth OD

Measured: normalized growth

C=C[C@H]1CN2CC[C@H]1C[C@@H]2[C@@H](OC(=O)OCC)c1ccnc2ccc(OC)cc12
inactive: locus YAL013W, strain DEP1, active compounds read low 1 | locus YAL021C, strain ccr4, active compounds read low 0.93 | locus YAL026C, strain drs2, active compounds read low 1.01 | locus YAL030W, strain snc1, active compounds read low 0.989 | locus YBL061C, strain skt5, active compounds read low 0.995 | locus YBR009C, strain hhf1, active compounds read low 0.978 | locus YBR021W, strain FUR4, active compounds read low 0.992 | locus YBR023C, strain chs3, active compounds read low 0.997 | locus YBR171W, strain sec66, active compounds read low 0.995 | locus YBR229C, strain ROT2, active compounds read low 1 | locus YBR231C, strain swc5, active compounds read low 1 | locus YBR279W, strain paf1, active compounds read low 0.997 | locus YCL011C, strain gbp2, active compounds read low 0.969 | locus YCL016C, strain dcc1, active compounds read low 0.955 | locus YCL029C, strain bik1, active compounds read low 1.02 | locus YCL061C, strain MRC1, active compounds read low 0.979 | locus YCL069W, strain vba3, active compounds read low 0.998 | locus YCR088W, strain abp1, active compounds read low 0.999 | locus YDL005C, strain med2, active compounds read low 0.978 | locus YDL035C, strain GPR1, active compounds read low 0.981 | locus YDL040C, strain nat1, active compounds read low 0.994 | locus YDL074C, strain BRE1, active compounds read low 1.03 | locus YDL101C, strain DUN1, active compounds read low 1.02 | locus YDL134C, strain PPH21, active compounds read low 0.991 | locus YDL185W, strain tfp1, active compounds read low 1.02 | locus YDL192W, strain arf1, active compounds read low 1.01 | locus YDR001C, strain nth1, active compounds read low 0.985 | locus YDR069C, strain doa4, active compounds read low 0.979 | locus YDR101C, strain arx1, active compounds read low 1 | locus YDR137W, strain rgp1, active compounds read low 1.01 | locus YDR150W, strain NUM1, active compounds read low 1.01 | locus YDR159W, strain sac3, active compounds read low 1.03 | locus YDR162C, strain NBP2, active compounds read low 1.02 | locus YDR195W, strain ref2 0.956 | locus YDR297W, strain sur2, active compounds read low 1.01 | locus YDR318W, strain mcm21, active compounds read low 1.01 | locus YDR334W, strain swr1, active compounds read low 0.995 | locus YDR335W, strain msn5, active compounds read low 0.983 | locus YDR388W, active compounds read low 1.02 | locus YDR392W, strain spt3, active compounds read low 0.879 | locus YDR502C, strain sam2, active compounds read low 1.01 | locus YEL003W, strain gim4, active compounds read low 0.999 | locus YEL037C, strain rad23, active compounds read low 0.983 | locus YEL061C, strain CIN8 (second series), active compounds read low 0.994 | locus YEL061C, strain CIN8, active compounds read low 1.01 | locus YER015W, strain faa2, active compounds read low 0.989 | locus YER016W, strain bim1, active compounds read low 0.995 | locus YER110C, active compounds read low 1.03 | locus YER111C, strain swi4, active compounds read low 0.991 | locus YER155C, strain BEM2 (second series), active compounds read low 1.01 | locus YER155C, strain BEM2, active compounds read low 1 | locus YER167W, strain BCK2, active compounds read low 0.997 | locus YFR010W, strain ubp6, active compounds read low 1 | locus YGL078C, strain dbp3, active compounds read low 1.01 | locus YGL086W, strain mad1, active compounds read low 1.01 | locus YGL167C, strain pmr1, active compounds read low 0.962 | locus YGL173C, strain kem1, active compounds read low 1.01 | locus YGL227W, strain vid30, active compounds read low 0.994 | locus YGL240W, strain doc1, active compounds read low 1.01 | locus YGL248W, strain PDE1, active compounds read low 1.03 | locus YGL253W, strain hxk2, active compounds read low 1.04 | locus YGR135W, strain pre9, active compounds read low 1.02 | locus YGR229C, strain SMI1, active compounds read low 1.01 | locus YGR252W, strain gcn5, active compounds read low 0.984 | locus YHR013C, strain ard1, active compounds read low 0.951 | locus YHR027C, strain rpn1, active compounds read low 0.983 | locus YHR030C, strain SLT2, active compounds read low 1.01 and 1.08 | locus YHR079C, strain IRE1 (second series), active compounds read low 1.03 | locus YHR079C, strain IRE1, active compounds read low 1.03 | locus YHR094C, strain hxt1, active compounds read low 1.02 | locus YHR129C, strain ARP1, active compounds read low 1.01 | locus YHR142W, strain chs7, active compounds read low 0.973 | locus YHR200W, strain rpn10, active compounds read low 1.02 | locus YIL066C, strain RNR3, active compounds read low 1.01 | locus YIL073C, strain SPO22, active compounds read low 1.04 | locus YIL125W, strain kgd1, active compounds read low 1.02 | locus YIR030C, strain dcg1, active compounds read low 1.02 | locus YJL092W, strain hpr5, active compounds read low 0.992 | locus YJL095W, strain BCK1 (second series), active compounds read low 0.986 | locus YJL095W, strain BCK1, active compounds read low 1.04 and 1.02 | locus YJL115W, strain asf1, active compounds read low 0.966 | locus YJL129C, strain trk1, active compounds read low 1.02 | locus YJL134W, strain LCB3, active compounds read low 1.01 | locus YJL154C, strain vps35, active compounds read low 0.986 | locus YJL164C, strain tpk1, active compounds read low 0.966 | locus YJL166W, strain qcr8, active compounds read low 1 | locus YJL168C, strain set2, active compounds read low 1.03 | locus YJL187C, strain SWE1 (second series), active compounds read low 1.03 | locus YJR043C, strain POL32, active compounds read low 0.996 | locus YJR066W, strain TOR1, active compounds read low 1 | locus YKL009W, strain mrt4, active compounds read low 1.04 | locus YKL068W, active compounds read low 1.02 | locus YKL085W, strain MDH1 (second series), active compounds read low 1.01 | locus YKL085W, strain MDH1, active compounds read low 1.01 | locus YKL160W, strain elf1, active compounds read low 0.96 | locus YKL190W, strain CNB1, active compounds read low 1.01 | locus YKR001C, strain vps1, active compounds read low 1.01 | locus YKR026C, strain gcn3, active compounds read low 0.998 | locus YKR091W, strain srl3, active compounds read low 0.991 | locus YLL001W, strain dnm1, active compounds read low 0.942 | locus YLL026W, active compounds read low 0.985 | locus YLL041C, strain sdh2, active compounds read low 0.976 | locus YLR027C, strain aat2, active compounds read low 1.01 | locus YLR039C, strain RIC1, active compounds read low 1.01 | locus YLR058C, strain SHM2, active compounds read low 1.01 | locus YLR102C, strain apc9, active compounds read low 1.02 | locus YLR113W, strain HOG1, active compounds read low 1.01 | locus YLR221C, strain rsa3, active compounds read low 1.04 | locus YLR258W, strain gsy2, active compounds read low 0.973 | locus YLR262C, strain YPT6 (second series), active compounds read low 1 | locus YLR262C, strain YPT6, active compounds read low 1.05 | locus YLR268W, strain sec22, active compounds read low 1.02 | locus YLR320W, strain mms22, active compounds read low 1.07 | locus YLR330W, strain CHS5, active compounds read low 1.01 | locus YLR342W, strain FKS1 (second series), active compounds read low 0.998 | locus YLR342W, strain FKS1, active compounds read low 0.995 | locus YLR357W, strain rsc2, active compounds read low 0.962 | locus YLR370C, strain arc18, active compounds read low 0.99 | locus YLR371W, strain rom2, active compounds read low 1.02 | locus YLR384C, strain iki3, active compounds read low 0.997 | locus YLR418C, strain cdc73, active compounds read low 1.02 | locus YML016C, strain PPZ1, active compounds read low 1.01 | locus YML032C, strain rad52, active compounds read low 1.02 | locus YML120C, strain ndi1, active compounds read low 0.973 | locus YML124C, strain tub3, active compounds read low 1.02 | locus YMR058W, strain fet3, active compounds read low 0.989 | locus YMR078C, strain ctf18, active compounds read low 1.02 | locus YMR125W, strain sto1, active compounds read low 0.963 | locus YMR129W, active compounds read low 0.997 | locus YMR205C, strain PFK2, active compounds read low 0.951 | locus YMR223W, strain ubp8, active compounds read low 1.01 | locus YMR231W, strain pep5, active compounds read low 1 | locus YMR263W, strain SAP30, active compounds read low 1.03 | locus YMR307W, strain GAS1, active compounds read low 0.905 | locus YNL067W, strain RPL9B, active compounds read low 1.05 | locus YNL071W, strain lat1, active compounds read low 0.997 | locus YNL183C, strain NPR1, active compounds read low 0.986 | locus YNL209W, strain ssb2, active compounds read low 0.983 | locus YNL233W, strain BNI4, active compounds read low 1.03 | locus YNL248C, strain rpa49, active compounds read low 1.02 | locus YNL250W, strain rad50, active compounds read low 1.01 | locus YNL271C, strain bni1, active compounds read low 1.04 | locus YNL298W, strain CLA4, active compounds read low 1.03 | locus YNL307C, strain MCK1, active compounds read low 1.02 | locus YNL322C, strain KRE1 (second series), active compounds read low 0.988 | locus YNR049C, strain mso1, active compounds read low 0.989 | locus YNR052C, strain pop2, active compounds read low 1.02 | locus YOL006C, strain TOP1, active compounds read low 1.14 | locus YOL012C, strain htz1 1.23 | locus YOL147C, strain pex11, active compounds read low 1.02 | locus YOR001W, strain rrp6, active compounds read low 1.01 | locus YOR061W, strain CKA2, active compounds read low 1.02 | locus YOR069W, strain VPS5, active compounds read low 1.01 | locus YOR070C, strain gyp1, active compounds read low 1.03 | locus YOR080W, strain dia2, active compounds read low 0.988 | locus YOR083W, strain WHI5, active compounds read low 0.963 | locus YOR106W, strain vam3, active compounds read low 0.934 | locus YOR136W, strain idh2, active compounds read low 1.02 | locus YOR144C, strain elg1, active compounds read low 1.02 | locus YOR184W, strain ser1, active compounds read low 1.02 | locus YOR231W, strain MKK1, active compounds read low 1.03 | locus YOR265W, strain rbl2, active compounds read low 0.996 | locus YOR270C, strain vph1, active compounds read low 1.07 | locus YOR290C, strain snf2, active compounds read low 0.94 | locus YOR316C, strain cot1, active compounds read low 1.02 | locus YPL051W, strain arl3, active compounds read low 0.983 | locus YPL078C, strain atp4, active compounds read low 0.946 | locus YPL106C, strain sse1, active compounds read low 0.934 | locus YPL240C, strain hsp82, active compounds read low 0.998 | locus YPL256C, strain CLN2, active compounds read low 1.09 | locus YPR119W, strain clb2, active compounds read low 1.01 | locus YPR141C, strain kar3, active compounds read low 1.01 | locus YPR163C, strain tif3, active compounds read low 1.03 | locus YPR167C, strain met16, active compounds read low 1.02 | strain wtn01, active compounds read low 1.04
